# Results from PubChem BioAssay (NCATS).
# Inconclusive results are not listed. Calls of active or inactive are those of the source. The call rests on the fitted dose curve; in most records, active means well fitted inhibition curve with a large enough effect; inconclusive means small, poorly fitted or top-dose-only effect; inactive means flat fitted curve, though single readings scatter.
# Test system: CRL-7250
# Assay: Cytotoxic Profiling of Annotated Libraries Using Quantitative High-Throughput Screening (AID 1296008); further: nearly all actives have a fitted effect of over 60% in size
# Conditions: Five cell lines viability, CellTiter-Glo ATP luminescence, 48-72 h; max response: stronger effect = lower value
# Outline: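 Cytotoxicity was measured as CellTiter-Glo ATP luminescence, read after 10 min at room temperature. Compound treatment of the cells lasted 48 or 72 hr at 37 degrees Celsius in a qHTS format.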
# On the % scale 0 is the no-effect control and ±100 the full control effect; potency means the concentration at half of the fitted maximal effect.
SMILES,max response,outcome,Potency
Cc1nc(NC(=O)N2CCCC2C(N)=O)sc1-c1csc(C(C)(C)C)n1 (stereo unspecified),-8.95% (inactive),,
CCC(CC)C(=O)Nc1sc2c(c1C#N)CCC(C(C)(C)CC)C2 (stereo unspecified),,inactive,
COc1ccc(/C=C\C(=O)O)c(O[C@@H]2O[C@H](CO)[C@@H](O)[C@H](O)[C@H]2O)c1,,inactive,
CCOc1cc(C(=O)N2CCC(N3CCN(C)CC3)CC2)ccc1Nc1ncc2c(n1)N(C1CCCC1)c1ccccc1C(=O)N2C,,,10.3 µM (active)
CC(=O)N[C@@H](CCCCN)C(=O)N(C)[C@@H](CC(C)C)C(=O)N[C@H](C(=O)N(C)[C@@H](Cc1ccccc1)C(=O)N[C@H](Cc1ccccc1)C(N)=O)C(C)C,,inactive,
C=C(C)C1CC[C@]2(C(=O)O)CC[C@]3(C(=O)O)[C@H](CCC4[C@@]5(C)CC[C@H](O)C(C)(C)C5CC[C@]43C)C12 (stereo partly specified),-0.813% (inactive),,
COc1cc(Nc2nc3c(s2)CCCC3c2ccc(F)cc2)ccc1-n1cnc(C)c1 (stereo unspecified),,,14.6 µM (active)
C/C(=C\CCC1(C)C2CCC(C2)C1(C)O)C(=O)O (stereo unspecified),,inactive,
O=C(O)c1ccc(CN2CCC(CN[C@@H]3C[C@H]3c3ccccc3)CC2)cc1,-10.5% (inactive),,
CNC(=O)c1cccc(-c2ccc3c(N4CCOC[C@@H]4C)nc(N4CCOC[C@@H]4C)nc3n2)c1,,,0.58 µM (active)
NC(=O)C(CCC(F)(F)F)N(Cc1ccc(-c2ncon2)cc1F)S(=O)(=O)c1ccc(Cl)cc1 (stereo unspecified),-7.08% (inactive),,
C/C=C1\[C@H](O[C@@H]2O[C@H](CO)[C@@H](O)[C@H](O)[C@H]2O)OC=C(C(=O)OC)[C@H]1CC(=O)OC[C@H]1O[C@@H](OCCc2ccc(O)cc2)[C@H](O)[C@@H](O)[C@@H]1O,-9.74% (inactive),,
Cc1ccccc1NC(=O)Nc1ccc(CC(=O)N(C)[C@@H](CC(C)C)C(=O)NCC[C@H](NC(=O)[C@@H]2CCCN2S(=O)(=O)c2cc(Cl)cc(Cl)c2)C(=O)O)cc1,-22.4% (inactive),,
CC(=O)NC1=NN(C(C)=O)C(C)(c2ccccc2)S1 (stereo unspecified),-15.8% (inactive),,
CCC(O)C(C)C1CCC(C(C)C(=O)O)O1 (stereo unspecified),,inactive,
CC1(C)CCC[C@]2(C)[C@H]3CC(=O)O[C@]3(C)CC[C@@H]12,-21.8% (inactive),,

SMILES,max response,outcome,Potency
CC(NC(=O)CCc1nc2ccccc2c(=O)[nH]1)c1ccccc1 (stereo unspecified),-18.4% (inactive),,
COCC1OC(OC(C)(C)C2CCC3(C)C=C(C4CCC5C4(C)CC(O)C4OC(C(C)(C)OC6OC(CO)C(O)C(O)C6NC(C)=O)CCC45C)CCC3O2)C(NC(C)=O)C(O)C1O (stereo unspecified),2.51% (inactive),,
CCc1c(C)nc2c(-c3cnn(-c4cc(CO)ccn4)c3)c[nH]n2c1=O,-0.312% (inactive),,
CC1(O)CCCC2(C)C1CCC13CC(CO)C(CCC12)C3 (stereo unspecified),-2.17% (inactive),,
CC1(O)CC(O)C2(O)C=COC(O[C@@H]3O[C@H](CO)[C@@H](O)[C@H](O)[C@H]3O)C12 (stereo partly specified),-2.75% (inactive),,
CC(NC(=O)C(O)C(C)C)C(=O)NC1C(=O)N(C)CCc2ccccc21 (stereo unspecified),-0.526% (inactive),,
CC1=CCC2C(C)(C)CCC[C@]2(C)[C@@]12CC[C@](C)(CC(=O)O)O2 (stereo partly specified),-19.8% (inactive),,
CC(C)NCC(C(=O)N1CCN(c2ncnc3c2C(C)CC3O)CC1)c1ccc(Cl)cc1 (stereo unspecified),-1.68% (inactive),,
CC(=O)/C=C/[C@H]1[C@](C)(O)[C@@H](O)[C@H](OC(C)=O)C2C(C)(C)CCC[C@@]21C (stereo partly specified),4.5% (inactive),,
O=C(CC(c1ccccc1)c1ccccc1)N1CCN(C(c2ccccc2)c2ccccc2)CC1,-24.4% (inactive),,
COc1cc2oc(-c3ccc(O)cc3O)cc2c(OC)c1CC=C(C)C,-1.99% (inactive),,
CN(C)C/C=C/C(=O)Nc1cccc(C(=O)Nc2ccc(Nc3nccc(-c4cccnc4)n3)cc2)c1,,,7.31 µM (active)
COC(=O)[C@H](O)[C@H]1C(C)(C)[C@H](OC(=O)C(C)C)[C@@]2(O)C(=O)[C@]1(C)C1CC[C@]3(C)C(CC(=O)O[C@H]3c3ccoc3)[C@]13O[C@@H]32 (stereo partly specified),-16.9% (inactive),,
NC1CCCCN(c2c(F)cc3c(=O)c(C(=O)O)cn(C4CC4)c3c2Cl)C1 (stereo unspecified),3.42% (inactive),,
CC(C)=CCC[C@](C)(O)[C@H]1CC[C@]2(C)[C@@H]1[C@H](O)CC1[C@@]3(C)CC[C@H](O)C(C)(C)[C@@H]3[C@@H](O[C@@H]3O[C@H](CO)[C@@H](O)[C@H](O)[C@H]3O[C@@H]3O[C@H](CO)[C@@H](O)[C@H](O)[C@H]3O)C[C@]12C (stereo partly specified),-7.72% (inactive),,
